# HCV inhibitor: blocks hepatitis C virus; Huh7.5.1 HCVcc-Cre infection, luciferase reporter, 44 h; Potency, µM (series often up to 41.8 µM), for the others: at the highest dose activity change, negative = inhibition, most hits filed as inhibitors; 340,000 compounds, 3.4% hits
#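 Cells (1,000/well) were plated 4 h before compound, then infected with HCVcc-Cre virus (~0.5 moi). After 44 h further culture, infection was read as luciferase luminescence following a 15 min substrate incubation at room temperature.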
# RE007 growth inh: less growth of the S. pombe RE007 Vpr strain. S. pombe RE007 Vpr strain, BacTiter-Glo ATP luminescence, 24 h. Potency, µM (titrated, usually from 92.2 µM), for the others: top-dose activity change, negative = less growth, hits mostly inhibitors. 360,000 compounds, 0.21% hits; active = well fitted falling curve with a large enough effect; inconclusive = small, poorly fitted or top-dose-only effect; inactive = no such curve, though single readings can be large or run the other way; also: nearly all actives have a fitted effect of over 50% in size
#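 Fission yeast strain RE007, carrying one chromosomally integrated HIV-1 vpr copy, was seeded at OD 0.01 in PMG+AL medium with 23 nL pinned compound. After 24 h at 30 °C and 99% humidity, viability was read by BacTiter-Glo luminescence.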
# FMDV inh: antivirals against foot and mouth disease virus. Potency, µM (highest dose often 57.9 µM), for inactives: at the highest dose activity change, negative = inhibition, actives largely listed as inhibitors. FMDV antiviral cell-based qHTS. 410,000 compounds, 1.2% hits; calls by dose curve; tested in HEK293T cells; also: read-out not given here; nearly all actives have a fitted effect of over 45% in size
# Marburg entry inh: inhibitors of Marburg virus binding or cell entry | Marburg virus pseudotyped entry inhibition, cell reporter | Potency, µM (doses to about 37.8 µM), without a hit: at the top dose activity change, negative = inhibition, most hits filed as inhibitors | 300,000 compounds, 1.8% hits; calls by dose curve; tested in HEK293 cells
# Sm TGR inh: inhibitors of Schistosoma mansoni thioredoxin glutathione reductase | Q962Y6 | purified TGR, DTNB reduction, TNB absorbance 405 nm | Potency, µM (highest dose often 114 µM), inactives show at the top dose activity change, negative = inhibition, usual class: inhibitors | 360,000 compounds, 3% hits; also: nearly all actives have a fitted effect of over 60% in size
#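 Kinetic colorimetric format: TGR-catalysed, NADPH-driven DTNB reduction monitored via TNB absorbance. Enzyme dispensed at 20 nM; compound exposure 15 min at room temperature before reaction start.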
# LASV entry inh: blocks Lassa virus binding to or entry into cells; Lassa virus pseudotype entry inhibition, cell reporter; Potency, µM (doses to about 37.9 µM), for inactives: top-dose activity change, negative = inhibition, usual class: inhibitors; 300,000 compounds, 1.2% hits; AID 540256; calls by dose curve; tested in HEK293 cells; also: nearly all actives have a fitted effect of over 50% in size
# Starred values were filed as active, the others as inactive; ? = inconclusive; · = no result shown; [ ] = dose if it differs, or a comment. In the library only some 7.2% were active in any assay of this set; here they are far more common. Unless noted, calls follow the shape of the dose curve; as a rule, active = well fitted curve in the direction sought with a large enough effect; inconclusive = small, poorly fitted or top-dose-only effect, or another doubt; inactive = no such curve, though single readings can be large; an effect the other way counts as inactive or inconclusive. % is scaled to controls: 0 for no effect and ±100 for the full control effect; potency is read from the fitted curve at half-maximal effect.
SMILES,HCV inhibitor,RE007 growth inh,FMDV inh,Marburg entry inh,Sm TGR inh,LASV entry inh
Cc1cc(C)c2c(NC(=O)CCl)nn(C)c2n1,?,13.0%,?,?,31.6µM*,?
Cc1[nH]c2ccccc2c1SCC(=O)N1CCC(C)CC1,3.4%,-3.0%,20.6%,·,16.8%,·
Cc1cc(S(=O)(=O)Nc2cccnc2)c(C)s1,4.6%,10.0%,34.0%,26.3%,0.0%,1.3%
Cc1ccc(Cn2c(C)c(CNCC(C)c3ccccc3)c(C(=O)O)c2C)cc1 (stereo unspecified),·,·,-18.1%,9.2%[46.1 µM],-1.5%,18.9%[46.1 µM]
COc1ccc2cc1Oc1ccc(cc1)C[C@H]1c3c(cc4c(c3Oc3cc5c(cc3OC)CCN(C)[C@@H]5C2)OCO4)CCN1C,14.1µM*,1.3%,?,·,2.0%,·
COc1ccc(/C=C(/C(=O)NCc2ccccc2)c2ccccc2)cc1,?,-11.0%,-11.5%,-2.4%,-0.4%,-17.4%
N#Cc1nc(Cc2cccc3ccccc23)oc1NCCN1CCCCC1,11.2µM*,-10.9%,-25.8%,-27.9%,?,-0.4%
CCCNC(=O)/C=C/c1ccc(S(=O)(=O)Nc2ccccc2OC)cc1,?,2.7%,-16.1%,?,-7.7%,5.01µM*
CC1CC[C@@]23CCC4(C)[C@@]5(C)CCC6C(C)(C)C(=O)CC[C@@]6(C)C5C=C[C@@]4(OC2=O)C3C1C (stereo partly specified),·,·,-2.5%,·,·,·
C/C(=N\Nc1nc2ccccc2s1)c1ccc(Br)s1,11.2µM*,-9.8%,?,?,5.7%,?
COc1ccc(CN2CCOCC2)cc1OC,-6.0%,4.2%,-18.3%,-1.0%,-6.6%,9.0%
COC(=O)C[C@H]1c2ccccc2[C@@H]2C(=C[C@@H](C)[C@H]3C(=O)N(O)C(=O)[C@H]32)N1C(=O)OC,·,·,·,8.0%[14.2 µM],·,·
CCN(CC(=O)Nc1ccccc1C(F)(F)F)C(=O)c1ccccc1Cc1ccccc1,-16.1%,3.3%,-5.6%,?,-1.7%,11.2µM*
C/C(=N/NS(=O)(=O)c1cccc([N+](=O)[O-])c1)c1c[nH]c2ccccc12,-1.6%,-7.8%,6.5%,7.9%,44.7µM*,-1.4%
C=CCn1c(=O)[nH]c2cc(C(=O)N3CCN(c4ccc(C(C)=O)cc4)CC3)ccc2c1=O,?,-10.6%,14.1µM*,-18.3%,-14.5%,?
COc1ccc(NC(=O)CN2C(=O)CSc3ccc(S(=O)(=O)N(C)C)cc32)cc1Cl,·,·,-6.9%,·,0.2%,0.6%[46.1 µM]
CCOC(=O)N1CCC(NC(=O)CCc2c(C)nc3nc(C)nn3c2C)CC1,-6.0%,-13.1%,-0.6%,-4.5%,9.3%,3.1%
O=C(Cn1c(SCCOc2ccccc2Cl)nc2ccccc21)N1CCOCC1,·,·,-5.5%,9.3%[46.1 µM],9.4%,21.0%[46.1 µM]
COc1cc(/C=N/Nc2cccc3cccnc23)cc(OC)c1O,22.4µM*,-5.8%,-10.4%,·,-14.1%,·
O=C(Nc1nc2ccccc2[nH]1)c1ccccc1F,-17.5%,6.31µM*,3.16µM*,0.316µM*,8.5%,0.282µM*
CC(C)(C)C1CCc2onc(C(=O)Nc3sc4c(c3C(N)=O)CCCC4)c2C1 (stereo unspecified),·,·,6.7%,-33.2%[46.1 µM],5.1%,1.7%[46.1 µM]
C/C(=N\NC(=O)CCCNc1ccc(C)cc1)c1ccccn1,?,0.5%,-27.6%,6.51µM*,-19.3%,-20.2%
Cc1ccc(C=Nc2ccccc2C(N)=O)o1,11.1%,-4.1%,8.6%,0.0%,-8.3%,-0.7%
CC(C)COc1ccc(C(=O)Nc2sc3c(c2C(=O)O)CC(C)(C)OC3)cc1,10µM*,-1.0%,-10.4%,1.26µM*,0.0%,?
COc1cc(C(C2C(=O)CC(C)(C)CC2=O)C2C(=O)CC(C)(C)CC2=O)ccc1O,11.0%,-6.7%,-12.3%,·,?,·
SMILES,HCV inhibitor,RE007 growth inh,FMDV inh,Marburg entry inh,Sm TGR inh,LASV entry inh
CCN(CC)C1CCN(C(=O)c2ccc(OC3CCN(CCc4ccccc4)CC3)cc2)C1 (stereo unspecified),7.08µM*,-8.8%,-7.8%,·,2.3%,·
COc1cc2c3cc1Oc1c(OC)c(OC)cc4c1[C@H](Cc1ccc(cc1)Oc1cc(ccc1O)C[C@H]3N(C)CC2)N(C)CC4,11.2µM*,-6.5%,-4.4%,·,·,·
COC(=O)c1cn[nH]c1NC(=S)Nc1ccc(C)cc1Cl,?,-1.7%,?,?,-24.2%,7.3µM*
CCOc1ccccc1C(=O)Nc1cc(Cl)ccc1O,7.08µM*,-27.0%,?,-15.9%,-14.3%,11.0%
O=C(CN1CCN(c2cccc(C(F)(F)F)c2)CC1)NCc1ccccc1,8.3%,-11.4%,-25.0%,3.1%,-6.1%,8.91µM*
C/C(=N\NC(=S)NCc1ccccc1)c1ccc(C(C)(C)C)cc1,-21.5%,·,-10.6%,?,-15.9%,0.461µM*
COc1cc2c(cc1OC)C(COc1ccc3c(C)cc(=O)oc3c1)N(C(=O)c1ccccc1C)CC2 (stereo unspecified),·,·,-27.7%,?,-8.8%,-15.6%[46.1 µM]
Cc1sc2nc(CN3CCOCC3)nc(Oc3ccc(NC(=O)c4ccco4)cc3)c2c1C,-4.5%,-3.7%,-1.9%,-0.3%,28.2µM*,-9.8%
O=C(NCc1ccco1)c1ccc(N2CCOCC2)c([N+](=O)[O-])c1,12.3%,-8.4%,0.4%,-18.0%[46.1 µM],·,?
COc1cc(/C=C/CN2CCOc3ccc(C(O)c4cccnc4)cc3C2)ccc1O (stereo unspecified),·,·,-15.7%,·,·,·
NC(=O)NC(=O)COC(=O)/C=C/c1cccc(Br)c1,8.1%,7.3%,-7.9%,·,8.0%,·
COc1ccc(C(=O)NCC(=O)Nc2cccc(S(=O)(=O)NCc3ccco3)c2)cc1OC,-4.8%,11.5%,29.7%,-19.7%[46.1 µM],44.7µM*,9.4%
Cc1cc(C)cc(N2C(=O)CC(Sc3ccccc3C(=O)O)C2=O)c1 (stereo unspecified),29.1%,11.2µM*,-3.4%,?,1.26µM*,-10.0%
COc1ccc(Cn2c(=O)[nH]c3cc(C(=O)N4CCN(c5ccccc5)CC4)ccc3c2=O)cc1,20.2%,0.3%,-9.9%,11.9%[46.1 µM],-0.2%,-5.9%
CC1CN(S(=O)(=O)c2ccc(NC(=O)c3cc(-c4ccccc4O)n[nH]3)cc2)CC(C)O1 (stereo unspecified),8.91µM*,-2.7%,?,11.6µM*,6.8%,20.6µM*
CN(CC(=O)Nc1ccc(Cl)cc1)C(=O)c1sccc1-c1ccccc1,12.6µM*,1.0%,?,·,6.8%,·
Cc1ccc(CNC(=O)CSc2nc(=O)n(Cc3ccco3)c3c2CCC3)cc1,·,·,12.6%,·,39.8µM*,-2.5%[46.1 µM]

# From PubChem
